{"source": "PubChem BioAssay AID2825", "about": "(Sanford-Burnham Center for Chemical Genomics, 2010)", "note": "In all, about 330,000 compounds went through this assay and about 1,300 (0.39%) were called active. Shown is part of a subset that was picked to be rich in actives. Unmarked numbers belong to inactive results.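 Rule for the calls: active = inhibition of 50% or more; inactive = inhibition below 50%.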", "data": [{"experiment": "blockers of yeast NLRP3/ASC/caspase-1 reporter – luminescence, uHTS, primary screen (AID 2825);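 note: plate controls were induced DMSO wells for no effect and uninduced yeast grown without galactose for full effect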", "settings": "Yeast reconstituted NLRP3/ASC/caspase-1, beta-gal luminescence, 24 h; at 10 µM; active compounds read high", "values": [{"smiles": "Cc1c(C(=O)Nc2ccccn2)oc2ccc(Br)cc12", "inhibition": "28.4%"}, {"smiles": "C=CCn1c(CNS(=O)(=O)c2ccc(Br)cc2)nnc1SC", "inhibition": "14.4%"}, {"smiles": "CC(C)Sc1ncnc2c1cnn2-c1ccccc1", "inhibition": "50.5% (active)"}, {"smiles": "CC(NC(=O)COC(=O)CCC(=O)c1ccc(Cl)cc1)c1ccccc1", "note": "(stereo not given)", "inhibition": "6.94%"}, {"smiles": "COc1ccc(CNC(=O)COC(=O)/C=C/c2ccc(S(=O)(=O)N3CCOCC3)cc2)cc1", "inhibition": "-4.76%"}, {"smiles": "O=C(COC(=O)c1cc[n+]([O-])cc1)Nc1ccc(Cl)c(C(F)(F)F)c1", "inhibition": "-2.4%"}, {"smiles": "COCCn1c(=O)[nH]c2cc(C(=O)NCc3cccnc3)ccc2c1=O", "inhibition": "-3.21%"}, {"smiles": "CC(NCc1nc2ccccc2n1C)C12CC3CC(CC(C3)C1)C2", "note": "(stereo not given)", "inhibition": "30%"}, {"smiles": "O=[N+]([O-])c1cccc(/C=N/Nc2ncc(Br)cn2)c1", "inhibition": "68.1% (active)"}, {"smiles": "Cn1c(COc2ccc(Cl)cc2)nc2ccccc2c1=O", "inhibition": "35.3%"}, {"smiles": "Cc1csc(NC(=S)Nc2cccc(Cl)c2)n1", "inhibition": "53.8% (active)"}, {"smiles": "COc1cccc(C(=O)Oc2cc(C)[nH]c(=O)c2[N+](=O)[O-])c1", "inhibition": "16%"}, {"smiles": "O=C(CSc1ccc(-c2ccc(-n3cccn3)cc2)nn1)Nc1ccc([N+](=O)[O-])cc1", "inhibition": "51.4% (active)"}, {"smiles": "CN(c1ccccc1)S(=O)(=O)c1ccc2[nH]c(=O)[nH]c2c1", "inhibition": "25.4%"}, {"smiles": "Cn1nccc1/C=N\\NC(=O)c1ccc(Cl)cc1", "inhibition": "19.2%"}, {"smiles": "O=C(Cc1ccc(S(=O)(=O)N2CCCC2)s1)NC1CCCCCC1", "inhibition": "7.38%"}, {"smiles": "CCOC(OCC)c1ccc(/C=C\\c2nccc(N)n2)cc1", "inhibition": "14.7%"}, {"smiles": "O=C(NC(=S)Nc1ncccn1)c1ccccc1Br", "inhibition": "6.12%"}, {"smiles": "COc1ccccc1OCc1nc2ccccc2s1", "inhibition": "59.6% (active)"}, {"smiles": "COc1cc(NC(=O)CN2C(=O)NC(C)(c3ccc(OC(F)F)cc3)C2=O)cc(OC)c1OC", "note": "(stereo not given)", "inhibition": "11.2%"}, {"smiles": "O=C(O)C1CCCN1C1=NS(=O)(=O)c2ccccc21", "note": "(stereo not given)", "inhibition": "-1.91%"}, {"smiles": "CCN(CC)C(=O)CSc1ncnc2c1cnn2-c1ccccc1", "inhibition": "35.5%"}, {"smiles": "N#CC1(NC(=O)COC(=O)Cc2n[nH]c(=O)c3ccccc23)CCCCC1", "inhibition": "17.9%"}, {"smiles": "CN=C1C=C/C(=N/N=c2\\ccn(O)cc2C)C=C1C", "inhibition": "57.6% (active)"}, {"smiles": "COc1cccc(/C=N/Nc2cc(C)nc(-c3ccccc3O)n2)c1O", "inhibition": "54.1% (active)"}, {"smiles": "CCCCCCCCCCCC(=O)O", "inhibition": "12.3%"}, {"smiles": "Cc1ccc2cccc(S(=O)(=O)N3CCN(c4ccccc4F)CC3)c2n1", "inhibition": "50.5% (active)"}, {"smiles": "CCCN(CCc1ccccc1)C1CCc2c(O)cccc2C1", "note": "(stereo not given)", "inhibition": "22.2%"}, {"smiles": "COCCNC(=O)c1ccc2nc(Cc3ccc(OC)c(OC)c3)oc2c1", "inhibition": "20.9%"}, {"smiles": "CCCC(=O)N=c1sc2cccc(F)c2n1C", "inhibition": "35.5%"}, {"smiles": "O=[N+]([O-])/C=C/c1ccc2c(ccn2Cc2ccccc2)c1", "inhibition": "92.3% (active)"}, {"smiles": "Cc1ccccc1N1CCN(S(=O)(=O)c2ccc3ccccc3c2)CC1", "inhibition": "2.32%"}, {"smiles": "CCOC(=O)c1c(C)[nH]c(C(=O)OCC(=O)c2ccc(OC)cc2OC)c1C", "inhibition": "22.6%"}, {"smiles": "O=C1CC2(CCCC2)C(=O)N1CN1CCN(S(=O)(=O)c2ccc(F)cc2F)CC1", "inhibition": "20.4%"}, {"smiles": "CCOC(=O)c1c(C)[nH]c(C(=O)COc2ccc3c(c2)OCO3)c1C", "inhibition": "79.9% (active)"}, {"smiles": "FC(F)(F)c1cccc(NC(=S)Nc2cccc(Cl)c2)c1", "inhibition": "2.63%"}, {"smiles": "O=C(CCC(=O)c1cccs1)Nc1nc2ccccc2s1", "inhibition": "3.03%"}, {"smiles": "Cc1ccc(-c2nnc(Nc3ccc(C(=O)N(C)C)cc3)c3ccccc23)cc1S(N)(=O)=O", "inhibition": "15.1%"}, {"smiles": "COCCCNC(=O)/C=C/c1ccc(OCc2c(F)cccc2Cl)cc1", "inhibition": "50.9% (active)"}, {"smiles": "O=C(CSc1ccc([N+](=O)[O-])cn1)Nc1ccc(N2CCOCC2)cc1", "inhibition": "-5.97%"}, {"smiles": "COc1ccc(Oc2coc3cc(OC(=O)c4cncc(Br)c4)ccc3c2=O)cc1", "inhibition": "2.36%"}, {"smiles": "CCN1CCN(c2sc(S(C)(=O)=O)nc2S(=O)(=O)c2ccc(Cl)cc2)CC1", "inhibition": "2.79%"}, {"smiles": "O=C1C=CN2CCCC2CC1", "note": "(stereo not given)", "inhibition": "-5.59%"}, {"smiles": "Cc1ccc(-c2nn(C(C)(C)C)c3ncnc(N)c23)cc1", "inhibition": "90.7% (active)"}, {"smiles": "O=c1[nH]c(CCl)nc2cc(-c3ccc(Cl)cc3)sc12", "inhibition": "2.25%"}, {"smiles": "O=C(CNC(=O)c1ccc(Br)o1)Nc1ccccc1", "inhibition": "22.4%"}, {"smiles": "O=C(/C=C/c1ccc(OCc2c(F)cccc2Cl)cc1)N1CCOCC1", "inhibition": "28.2%"}, {"smiles": "CN(Cc1nc2ccccc2s1)C(=O)c1ccc(F)cc1", "inhibition": "14.9%"}, {"smiles": "CN(C)CCCNC(=O)/C=C/c1ccc(OCc2c(F)cccc2Cl)cc1", "inhibition": "20.8%"}, {"smiles": "O=S(=O)(N1CCOCC1)N1CCN(c2ccccc2F)CC1", "inhibition": "7.74%"}, {"smiles": "Fc1ccc2cnc(-c3ccccc3)cc2c1", "inhibition": "34.3%"}, {"smiles": "CCc1cccc(OC2OC(CO)C(O)C(O)C2NC(C)=O)c1", "note": "(stereo not given)", "inhibition": "-4.24%"}, {"smiles": "Cc1cc(C(=O)OCC(=O)Nc2nccs2)c2ccccc2n1", "inhibition": "10.4%"}, {"smiles": "CC(=O)c1c(C)[nH]c(C(=O)COc2ccc3c(C)cc(=O)oc3c2)c1C", "inhibition": "17.5%"}, {"smiles": "CCOC(=O)C1CCN(C(=O)CC2C(=O)N(Cc3ccccc3)C(C)c3nc4ccccc4n32)CC1", "note": "(stereo not given)", "inhibition": "-3.2%"}, {"smiles": "Cc1ccc2[nH]c3c(=O)n(CC(=O)NCCc4ccc(Cl)cc4)ncc3c2c1", "inhibition": "1.78%"}, {"smiles": "O=C(NCC1CCCO1)c1ccc(S(=O)(=O)Nc2ccc(F)cc2)cc1", "note": "(stereo not given)", "inhibition": "16.8%"}, {"smiles": "CC(NC(=O)c1ccco1)C(=O)Nc1nc(-c2ccccn2)cs1", "note": "(stereo not given)", "inhibition": "6.56%"}, {"smiles": "CC(C)n1c(CN2CCN(Cc3ccccc3)CC2)nc2ccccc21", "inhibition": "18.2%"}, {"smiles": "CC(NC(=O)c1cc2cc(Cl)ccc2oc1=N)c1ccccc1", "note": "(stereo not given)", "inhibition": "14.4%"}, {"smiles": "Cc1sc2ncnc(Sc3nc4ccccc4s3)c2c1C", "inhibition": "6.48%"}, {"smiles": "Cc1cccc(C(=O)OC(C)C(=O)NC2CCCc3ccccc32)c1O", "note": "(stereo not given)", "inhibition": "11.6%"}, {"smiles": "O=C(OCc1cc2ccccc2[nH]c1=O)c1cccnc1", "inhibition": "11.2%"}, {"smiles": "CCCNc1ncnc2sc(C)c(C)c12", "inhibition": "55.9% (active)"}, {"smiles": "COc1ccccc1C(=O)COC(=O)CSCC(=O)Nc1cc(C)on1", "inhibition": "15.5%"}, {"smiles": "CC(=O)NC(CC(=O)Nc1ccc(S(=O)(=O)N2CCOCC2)cc1)c1ccccc1", "note": "(stereo not given)", "inhibition": "8.22%"}, {"smiles": "CC1CC2=C(CC1/C=N/NC(N)=S)C(C)(C)CCC2", "note": "(stereo not given)", "inhibition": "68.6% (active)"}, {"smiles": "S=C(Nc1cccc(Cl)c1)Nc1ccc2c(c1)OCCO2", "inhibition": "15%"}, {"smiles": "Fc1ccccc1-c1cc2cc3c(cc2cn1)OCO3", "inhibition": "57.2% (active)"}, {"smiles": "CN1CCN(c2ccc(S(=O)(=O)N3CCOCC3)cc2NC(=O)CCc2ccccc2)CC1", "inhibition": "12.1%"}, {"smiles": "Cn1c(N)c(C(=O)COC(=O)c2cccc(S(=O)(=O)N3CCOCC3)c2)c(=O)n(C)c1=O", "inhibition": "3.26%"}, {"smiles": "O=C(NC1CCC(O)CC1)c1ccccc1OCc1ccc(F)cc1", "note": "(stereo not given)", "inhibition": "1.97%"}, {"smiles": "Cc1cccc(C)c1NC(=O)CCS(=O)(=O)c1cccc2nsnc12", "inhibition": "-0.246%"}, {"smiles": "CC(Sc1ncnc2c1cnn2-c1ccccc1)C(=O)Nc1ccc(N2CCOCC2)cc1", "note": "(stereo not given)", "inhibition": "8.39%"}, {"smiles": "CN1CCN(C(=O)/C(=C\\c2cccs2)NC(=O)c2cccs2)CC1", "inhibition": "7.81%"}, {"smiles": "CCCN(CC1CC1)C(=S)NC(=O)c1ccccc1Br", "inhibition": "50.5% (active)"}, {"smiles": "CCN(CC)CCCSc1nc2ccccc2s1", "inhibition": "15.5%"}, {"smiles": "N#Cc1nc(COc2ccc(-c3ccccc3)cc2)oc1NCc1cccnc1", "inhibition": "2.98%"}, {"smiles": "O=C(Nc1ccccc1Cl)/C(Cl)=C(\\Cl)S(=O)c1ccccc1", "note": "(stereo not given)", "inhibition": "67.4% (active)"}, {"smiles": "Cc1cc(C(=O)COc2ccccc2Cl)c(C)n1C1CC1", "inhibition": "21.7%"}, {"smiles": "COc1ccc(-c2n[nH]c3c2CN(C(=O)c2ccc(F)cc2)CC3)cc1", "inhibition": "19%"}, {"smiles": "C/C(=N/OC(=O)c1ccc(Br)cc1)c1ccc(C)cc1", "inhibition": "25.5%"}, {"smiles": "CC(C)C[C@H](NC(=O)NCCc1ccc(Cl)cc1)C(=O)O", "inhibition": "2.68%"}, {"smiles": "Cc1c(C(=O)N2CCCc3ccccc32)oc2ccccc12", "inhibition": "51.5% (active)"}, {"smiles": "CC(C)n1c(-c2cccs2)nc2ccccc21", "inhibition": "19%"}, {"smiles": "O=C(Oc1c(-c2ccco2)oc2ccccc2c1=O)c1cccnc1", "inhibition": "54.3% (active)"}, {"smiles": "O=C(NCc1ccc2c(c1)OCO2)c1c(O)nc2sccn2c1=O", "inhibition": "56% (active)"}, {"smiles": "N#Cc1nc(Cc2cccc3ccccc23)oc1NCc1ccc2c(c1)OCO2", "inhibition": "2.2%"}, {"smiles": "Cc1cc(C)c(/C=C2\\C(=O)Nc3ccccc32)[nH]1", "inhibition": "55.4% (active)"}, {"smiles": "C=CCN1C(=O)C(O)(CC(=O)c2ccc(Cl)cc2)c2ccccc21", "note": "(stereo not given)", "inhibition": "-10.4%"}, {"smiles": "CC(C)C(=O)Nc1ccc2c(c1)oc1ccccc12", "inhibition": "56.7% (active)"}, {"smiles": "Cc1nc2sc(C(c3ccco3)N3CCC4(CC3)OCCO4)c(O)n2n1", "note": "(stereo not given)", "inhibition": "13.3%"}, {"smiles": "NC(=O)N1CCCC1C(=O)Nc1ccc(Cl)c(Cl)c1", "note": "(stereo not given)", "inhibition": "-1.49%"}, {"smiles": "COc1cc(OC)cc(C(=O)Nc2ccc(-c3nc4ccccc4o3)c(O)c2)c1", "inhibition": "10.3%"}, {"smiles": "COCCN(C(=O)CC1CCCCC1)c1c(N)n(CC(C)C)c(=O)[nH]c1=O", "inhibition": "6.27%"}, {"smiles": "Cc1nc2nc(CSc3nc4ccccc4s3)cc(=O)n2[nH]1", "inhibition": "1.14%"}, {"smiles": "CCn1nc(C(=O)NNS(=O)(=O)c2cc(/C=C/C(=O)O)cc(OC)c2OC)c2ccccc2c1=O", "inhibition": "-0.224%"}, {"smiles": "O=C(COc1ccc(Br)cc1F)NC1CCN(Cc2ccccc2)CC1", "inhibition": "23%"}, {"smiles": "CCc1cc(-c2n[nH]c(=S)n2CC(C)C)cs1", "inhibition": "29.7%"}, {"smiles": "Cc1cc(C(=O)Nc2nnc(C3CC3)s2)c(C)s1", "inhibition": "47.8%"}]}]}
